Assay outcomes: PubChem, National Center for Advancing Translational Sciences (NCATS)
Sampled rows, rich in hits. Any-hit rate of the full collection: about 3.3%.
NS1 inh: inhibitors of influenza NS1 protein function | 270,000 tested, 0.4% active | AID 2326 | Potency, µM (series often up to 46.1 µM); calls by dose curve; also: actives are rising curves; nearly all actives have a fitted effect of over 50% in size
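In this qHTS, NS1 from influenza A is expressed in budding yeast, where it slows growth. Cells are switched from glucose to 2% galactose medium (pH 6.0, -URA), treated with compound, and growth recovery is read at OD600.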
Sm TGR inh: blocks Schistosoma mansoni thioredoxin glutathione reductase | Q962Y6 | purified TGR, DTNB reduction, TNB absorbance 405 nm | Potency, µM (series often up to 114 µM), actives largely listed as inhibitors | 360,000 tested, 3% active | AID 485364; also: nearly all actives have a fitted effect of over 60% in size
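TGR 20 nM + NADPH 100 uM (dispensed conc.), cpd preinc 15 min RT; start with NADPH (500 uM addition) then DTNB (15 mM addition). Kinetic TNB absorbance, 405 nm filter. Four-parameter Hill fit across titration.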
LmPK inhibitor: inhibitors of Leishmania mexicana pyruvate kinase | purified LmPK, Kinase-Glo ATP luminescence, 1 h | Potency, µM (top dose mostly 57.5 µM), hits mostly inhibitors | Q27686 | AID 1721 | 290,000 tested, 0.37% active
Target sequence (Q27686 whole entry, looked up): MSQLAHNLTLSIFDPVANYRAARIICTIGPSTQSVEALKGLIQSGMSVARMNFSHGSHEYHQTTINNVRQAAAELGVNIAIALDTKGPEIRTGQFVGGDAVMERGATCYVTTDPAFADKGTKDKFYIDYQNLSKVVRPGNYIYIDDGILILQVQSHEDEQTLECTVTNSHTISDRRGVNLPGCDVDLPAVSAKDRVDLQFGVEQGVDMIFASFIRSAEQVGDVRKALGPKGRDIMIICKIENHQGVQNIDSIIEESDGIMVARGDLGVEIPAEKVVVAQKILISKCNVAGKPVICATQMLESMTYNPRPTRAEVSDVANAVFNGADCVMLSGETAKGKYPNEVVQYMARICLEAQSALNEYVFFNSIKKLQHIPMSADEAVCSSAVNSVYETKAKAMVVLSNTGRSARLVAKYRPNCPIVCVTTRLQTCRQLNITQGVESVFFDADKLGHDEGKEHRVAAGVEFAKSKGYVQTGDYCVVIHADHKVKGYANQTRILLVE
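Purified LmPK (0.1 nM) converted ADP (0.1 mM) to ATP with PEP (0.5 mM) in imidazole buffer pH 7.2 with KCl and MgCl2, 1 h at room temperature. ATP was read by Kinase-Glo luminescence; data normalized to uninhibited and no-enzyme controls.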
TbPYK inhibitor: blocks Trypanosoma brucei pyruvate kinase; AID 624173; TbPYK enzyme, Kinase-Glo Plus ATP luminescence, 45 min; Potency, µM (highest dose often 76.8 µM), most hits filed as inhibitors; 410,000 tested, 0.12% active; also: nearly all actives have a fitted effect of over 50% in size
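TbPYK + substrate in 50 mM TEA pH 7.2, 100 mM KCl, 10 mM MgCl2, 0.05% BSA, 0.01% Tween-20; cpd pinned; ADP 130 uM final; 45 min RT; Kinase-Glo Plus 10 min; luminescence endpoint.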
RE007 growth inh: less growth of the S. pombe RE007 Vpr strain | Potency, µM (doses to about 92.2 µM), usual class: inhibitors | S. pombe RE007 Vpr strain, BacTiter-Glo ATP luminescence, 24 h | 360,000 tested, 0.21% active | AID 651644; active = well fitted falling curve with a large enough effect; inconclusive = small, poorly fitted or top-dose-only effect; inactive = no such curve, though single readings can be large or run the other way; also: nearly all actives have a fitted effect of over 50% in size
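Fission yeast RE007 carrying one integrated HIV-1 vpr copy, seeded at OD 0.01 in PMG+AL medium with 23 nL pinned compound. Grown 24 h at 30 degrees; viability read by BacTiter-Glo luminescence after 5 min.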
SARS PLpro yeast: blocks SARS-CoV papain-like protease in a yeast assay; Potency, µM (highest dose often 32.9 µM), actives largely listed as activators; AID 485353; 330,000 tested, 0.19% active; S. cerevisiae expressing SARS-CoV PLpro, growth rescue; calls by dose curve; also: nearly all actives have a fitted effect of over 55% in size
Flu NS1 inh: validation of influenza NS1 protein function inhibitors; shares compounds with NS1 inh; influenza NS1 function cell assay, 15-point titration; activity change, negative = inhibition, % at 32.9 µM; 1,400 tested, under 10 active; calls by dose curve
Flu PR8 replic: influenza virus titer reduction, NS1 project | 95 tested, 30% active | shares compounds with NS1 inh | virus titer (log TCID50), log10 TCID50 at 5 µM | MDCK infected influenza A/PR/8/34, virus titer TCID50; stronger effect = lower value; call rule not given here
Numbers stand for hits; i = inactive; ? = inconclusive; nt = not tested or not shown; [ ] = dose if it differs, or a comment. Unless noted, calls follow the shape of the dose curve; as a rule, active = well fitted curve in the direction sought with a large enough effect; inconclusive = small, poorly fitted or top-dose-only effect, or another doubt; inactive = no such curve, though single readings can be large; an effect the other way counts as inactive or inconclusive.

SMILES | NS1 inh | Sm TGR inh | LmPK inhibitor | TbPYK inhibitor | RE007 growth inh | SARS PLpro yeast | Flu NS1 inh | others
Cc1ccc(NC(=O)C(Cc2ccccc2)N2Cc3ccccc3C2=O)cc1Cl (configuration not stated) | nt | i | nt | i | nt | nt | nt
CNS(=O)(=O)c1ccc(C)cc1 | ? | i | i | i | i | i | i
COc1ccc(CC(=O)NCc2ccc3c(c2)cc(C)n3C)cc1OC | nt | i | i | i | i | i | nt
C=CCNC(=O)/C(C#N)=C/c1cn(-c2ccccc2)nc1-c1ccc(OC)c([N+](=O)[O-])c1 | ? | i | i | i | i | i | i
CN(C)c1ccc(NC(=O)CSCc2nc3c(nnn3Cc3ccc(F)cc3)c(=O)[nH]2)cc1 | 6.3µM | 45µM | ? | i | i | i | i | Flu PR8 replic=i
O=C(NCCN1CCN(Cc2ccccc2)CC1)C1c2ccccc2C(=O)N2CCc3ccccc3C12 (configuration not stated) | i | i | i | i | i | i | nt
Cc1ccc(CSC2=Nc3ccccc3C3=NC(CCC(=O)NCCc4ccccc4)C(=O)N23)cc1 (configuration not stated) | nt | i | nt | i | nt | nt | nt
COc1cc(/C=C\C(=O)NCc2ccc3c(c2)cc(C)n3C)cc(OC)c1OC | ? | i | i | i | i | i | i
O=C(COc1ccc(F)cc1Cl)Nc1cc(S(=O)(=O)N2CCOCC2)ccc1N1CCCCC1 | 3.5µM | i | i | i | i | i | i
O=C1N=C(N2CCOCC2)S/C1=C/c1ccc(-c2ccc(F)cc2)o1 | i | i | i | i | i | i | nt
CCOc1ccc(NC(=O)Cn2c(=O)n(CCc3ccccc3)c(=O)c3c4c(sc32)CN(C(C)=O)CC4)cc1 | nt | i | nt | i | nt | nt | nt
Cc1ccc(O)c(-c2n[nH]c3c2C(c2ccc(F)cc2)N(Cc2ccco2)C3=O)c1 (configuration not stated) | nt | i | nt | i | nt | nt | nt
CC1CCN(c2nc3ccccc3nc2SCC(=O)Nc2ccccc2C(C)C)CC1 | nt | i | nt | i | nt | nt | nt
CCN1/C(=C/C=C/c2sc3ccccc3[n+]2CC)Sc2ccccc21 | nt | i | nt | ? | ? | nt | nt
CN(C)N1C(N)=C(C#N)C(c2cccc3ccccc23)C2=C1CC(c1ccccc1)CC2=O (configuration not stated) | 22µM | i | i | i | i | i | i
COc1cc(/C=C/C(=O)OCC(=O)c2ccc(OC(F)F)cc2)ccc1O | nt | nt | nt | i | i | i | nt
COc1ccc(OC)c(NC(=O)c2c(NCc3ccc(OC)c(OC)c3)sc3c2CCC(C)C3)c1 (configuration not stated) | nt | i | nt | i | nt | nt | nt
Cc1cc(O)ccc1Nc1nc(-c2sc(N)nc2C)cs1 | 11µM | i | i | i | i | i | i
CCN(CC(=O)NCc1ccc(Cl)cc1)C(=O)/C=C/c1ccccc1 | i | i | i | i | i | i | nt
Nc1c(/C=C2/C=CC(=O)C(O)=C2)c(=O)nc2sc(CC(=O)N3CCCCC3)nn12 | 14µM | i | i | i | i | 11µM | i
COc1ccc(C)cc1S(=O)(=O)NCC(c1cccs1)S(=O)(=O)c1ccc(C)cc1 (configuration not stated) | nt | ? | nt | i | nt | nt | nt
CN(C)c1ccc(NC(=O)Cn2cc3c(n2)CCCC3)cc1 | 10µM | i | i | i | i | i | i
CC1Cc2nc(SCC(=O)Nc3nccs3)n(Cc3ccccc3)c(=O)c2S1 (configuration not stated) | 20µM | i | i | i | i | i | i
CCOc1ccc(-c2cc(C(F)(F)F)c(C#N)c(SCC(=O)Nc3ccccc3)n2)cc1 | nt | i | nt | i | nt | nt | nt
O=C(O)c1nc(-c2ccccc2)[nH]c1C(=O)O | i | nt | nt | nt | nt | nt | nt
SMILES | NS1 inh | Sm TGR inh | LmPK inhibitor | TbPYK inhibitor | RE007 growth inh | SARS PLpro yeast | Flu NS1 inh | others
COc1ccc(OC)c(N2C(=O)CC(=O)NC2=O)c1 | i | i | i | i | i | i | nt
CCOC(=O)c1cccc(NC(=O)c2cc3ccccn3n2)c1 | nt | i | nt | i | nt | nt | nt
NS(=O)(=O)c1ccc(NS(=O)(=O)c2ccc(NC(=S)Nc3ccccc3)cc2)cc1 | i | ? | i | i | i | i | nt
Cc1ccc(S(=O)(=O)N2CCN(C(=O)N(C)C)CC2)cc1C | i | i | i | i | i | i | nt
COc1cc(SC)ccc1C(=O)N1CCN(c2ccccc2F)CC1 | i | nt | i | i | i | i | nt
CN1CCN(C(c2ccc(F)cc2)c2ccc3cccnc3c2O)CC1 (configuration not stated) | nt | nt | nt | i | i | nt | nt
Cc1ccc(NC(=O)CCC(=O)N/N=C/c2coc3ccccc3c2=O)cc1 | 5.6µM | i | i | i | i | i | i
O=[As](O)(O)c1ccc(NCc2ccccc2)cc1 | i | nt | nt | nt | nt | nt | nt
O=C(c1ccc2c(c1)OCO2)[C@@H]1[C@@H]2C(=O)N(C3CCCCC3)C(=O)[C@@H]2C2c3ccccc3C=CN21 (some centres not stated) | 13µM | i | i | i | i | i | i | Flu PR8 replic=i
CN1CCc2cc(NC(=O)Nc3cccnc3)ccc21 | 25µM | nt | nt | nt | nt | nt | i
CC(C)NC(=O)C1CCCN(S(=O)(=O)c2cccs2)C1 (configuration not stated) | 2.2µM | i | i | i | i | i | i
CC(C)CC(=O)NC(NC(=S)Nc1sc2c(c1C#N)CCCC2)C(Cl)(Cl)Cl (configuration not stated) | 7.1µM | i | i | i | i | i | i | Flu PR8 replic=i
O[C@@H](c1cc(-c2ccccc2)nc2c1ccc1ccccc12)C1CCCCN1 (some centres not stated) | i | nt | nt | nt | nt | nt | nt
O=C(NNc1nc(-c2ccccc2)c2cc(Br)ccc2n1)c1ccc(S(=O)(=O)N2CCOCC2)cc1 | 11µM | i | i | i | i | i | i
Cc1c(C(=O)N2CCN(Cc3ccc4c(c3)OCO4)CC2)sc2ncnc(N3CCN(c4ccccc4)CC3)c12 | 2.5µM | i | i | i | i | i | ?
Cc1ccc(-c2ccc(CCC(=O)O)n2NC(=O)c2ccc([N+](=O)[O-])cc2)cc1 | i | ? | i | i | i | i | nt
Cc1c(Cl)cccc1NC(=O)CSc1nncn1-c1ccccn1 | ? | i | i | i | i | i | i | Flu PR8 replic=i
O=C(COC(=O)/C=C/c1ccco1)NCc1ccccc1 | nt | i | i | i | i | i | nt
